High-throughput results deposited in PubChem BioAssay by National Center for Advancing Translational Sciences (NCATS).
FMDV inh: antivirals against foot and mouth disease virus | FMDV antiviral cell-based qHTS | Potency, µM (top dose mostly 57.9 µM), for inactives: at the highest dose activity change, negative = inhibition, actives largely listed as inhibitors | 410,000 compounds, 1.2% hits; calls by dose curve; tested in HEK293T cells; further: read-out not given here; potency means the concentration at half of the fitted maximal effect; nearly all actives have a fitted effect of over 45% in size
MARV entry inh: Marburg virus entry inhibition. Marburg virus pseudotyped entry inhibition, cell reporter. Potency, µM (series often up to 37.8 µM), without a hit: at the highest dose activity change, negative = inhibition, actives largely listed as inhibitors. 300,000 compounds, 1.8% hits. AID 540276; calls by dose curve; tested in HEK293 cells; further: potency means the concentration at half of the fitted maximal effect
HCV inh: inhibitors of hepatitis C virus infection. Potency, µM (top dose mostly 41.8 µM), inactives show top-dose activity change, negative = inhibition, actives largely listed as inhibitors. Huh7.5.1 HCVcc-Cre infection, luciferase reporter, 44 h. 340,000 compounds, 3.4% hits; further: potency means the concentration at half of the fitted maximal effect
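Infectious HCVcc-Cre (~0.5 moi) was added to cells just after compound, with cells seeded 4 h earlier at 1,000 per well. Luciferase activity after 44 h culture reported infection; substrate was incubated 15 min at room temperature before reading.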
HCMV antiviral: human cytomegalovirus inhibition; 410,000 compounds, 4.5% hits; AID 1259415; activity change, negative = inhibition, % at 57.5 µM; HFF cells, HCMV-luciferase reporter, 72 h; stronger effect = lower value; in the data active means activity change below about -60%; inconclusive means no clear call, values can overlap the other calls; inactive means above about -39%
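HFF cells seeded 16 h at 37C, treated with compounds, infected with luciferase-reporter HCMV at MOI 1 PFU/cell; luciferase read at 72 h post infection, normalized to buffer-only and Salinomycin controls.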
Giardia FBPA inh-1: blocks Giardia fructose-bisphosphate aldolase activity. Potency, µM (titrated, usually from 59.6 µM), inactives show at the top dose activity, negative = inhibition, usual class: inhibitors. A8B2U2. purified Giardia FBPA. AID 2451. 290,000 compounds, 0.71% hits; further: potency means the concentration at half of the fitted maximal effect; nearly all actives have a fitted effect of over 55% in size
Target sequence (A8B2U2 whole entry, looked up): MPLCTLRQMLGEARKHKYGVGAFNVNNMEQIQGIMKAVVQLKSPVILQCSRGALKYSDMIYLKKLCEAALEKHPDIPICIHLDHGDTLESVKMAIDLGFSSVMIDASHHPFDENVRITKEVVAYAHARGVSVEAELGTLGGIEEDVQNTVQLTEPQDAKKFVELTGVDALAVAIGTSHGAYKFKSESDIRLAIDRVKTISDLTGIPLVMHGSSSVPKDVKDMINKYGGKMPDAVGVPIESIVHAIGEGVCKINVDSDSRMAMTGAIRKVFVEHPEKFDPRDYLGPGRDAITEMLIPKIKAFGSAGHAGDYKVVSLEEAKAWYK
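Giardia FBPA (40 nM reagent) was preincubated 10 min at RT with compound (up to 57.5 uM final), then substrate plus GAPDH/TPI/NAD/arsenate coupling system with diaphorase/resazurin was added; resorufin fluorescence (525/598 nm) was read after 20 min.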
LASV entry inh: blocks Lassa virus binding to or entry into cells; Potency, µM (top dose mostly 37.9 µM), for inactives: at the highest dose activity change, negative = inhibition, usual class: inhibitors; 300,000 compounds, 1.2% hits; Lassa virus pseudotype entry inhibition, cell reporter; calls by dose curve; tested in HEK293 cells; further: potency means the concentration at half of the fitted maximal effect; nearly all actives have a fitted effect of over 50% in size
Giardia growth: Giardia lamblia growth inhibition. shares compounds with Giardia FBPA inh-1. Giardia lamblia trophozoite growth inhibition. Potency, µM (doses to about 57.5 µM), for the others: top-dose activity change, negative = inhibition, most hits filed as inhibitors. 1,500 compounds, 5% hits. AID 2785;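 further: potency means the concentration at half of the fitted maximal effect; trophozoites exposed to compound for 48 h at 37 °C; nearly all actives have a fitted effect of over 70% in size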
Mammal cell tox: toxic to mammalian cells in Giardia aldolase counter-screen. shares compounds with Giardia FBPA inh-1. mammalian cell viability counter-screen, qHTS. Potency, µM (series often up to 57.5 µM), without a hit: at the top dose viability change, negative = toxicity, hits mostly inhibitors. 1,500 compounds, 4% hits. AID 2786;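 further: Chinese hamster ovary cells used as mammalian cytotoxicity surrogate; viability measured as cellular ATP by luminescence; potency means the concentration at half of the fitted maximal effect; compound exposure lasted 48 h before reading; nearly all actives have a fitted effect of over 60% in size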
Giardia FBPA inh-2: confirmation of Giardia fructose-bisphosphate aldolase inhibitors; shares compounds with Giardia FBPA inh-1; purified Giardia aldolase enzyme activity, qHTS; Potency, µM (series often up to 57.5 µM), for the others: at the top dose activity change, negative = inhibition, actives largely listed as inhibitors; 1,500 compounds, 5% hits; further: potency means the concentration at half of the fitted maximal effect; nearly all actives have a fitted effect of over 45% in size
Rabbit aldolase: blocks rabbit muscle aldolase in Giardia aldolase selectivity test. shares compounds with Giardia FBPA inh-1. Rabbit muscle FBPA enzyme inhibition, selectivity counter-screen. Potency, µM (top dose mostly 57.5 µM), for the others: top-dose activity, negative = inhibition, hits mostly inhibitors. 1,500 compounds, 4% hits. AID 2794; further: potency means the concentration at half of the fitted maximal effect; nearly all actives have a fitted effect of over 60% in size
Target sequence (P00883 whole entry, looked up): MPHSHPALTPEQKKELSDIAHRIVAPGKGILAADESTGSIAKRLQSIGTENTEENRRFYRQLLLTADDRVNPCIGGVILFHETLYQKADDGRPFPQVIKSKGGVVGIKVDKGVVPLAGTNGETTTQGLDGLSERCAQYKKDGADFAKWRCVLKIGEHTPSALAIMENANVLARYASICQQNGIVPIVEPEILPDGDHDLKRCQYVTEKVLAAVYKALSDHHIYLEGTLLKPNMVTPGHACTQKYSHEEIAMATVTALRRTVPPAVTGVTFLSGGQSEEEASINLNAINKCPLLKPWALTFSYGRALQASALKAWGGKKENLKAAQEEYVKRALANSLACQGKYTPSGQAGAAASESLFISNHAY
GAPDH counter: GAPDH inhibition flagged for Giardia aldolase hits; GAPDH coupling enzyme counterscreen, biochemical, qHTS; AID 2795; shares compounds with Giardia FBPA inh-1; 1,500 compounds, 6% hits; Potency, µM (series often up to 57.5 µM), for inactives: at the highest dose activity change, negative = inhibition, most hits filed as inhibitors; further: potency means the concentration at half of the fitted maximal effect; nearly all actives have a fitted effect of over 55% in size
The depositor's hits bear a star; ? = inconclusive; · = not tested or not shown; [ ] = another dose, or the depositor's remark. The list is not random: actives were taken first. Their share in the collection is about 8.3%. Unless noted, the call rests on the fitted dose curve; in most records, active means well fitted curve in the direction sought with a large enough effect; inconclusive means small, poorly fitted or top-dose-only effect, or another doubt; inactive means no such curve, though single readings can be large; an effect the other way counts as inactive or inconclusive. On the % scale 0 is the no-effect control and ±100 the full control effect.

SMILES	FMDV inh	MARV entry inh	HCV inh	HCMV antiviral	Giardia FBPA inh-1	LASV entry inh	Giardia growth	Mammal cell tox	Giardia FBPA inh-2	Rabbit aldolase	GAPDH counter
CCNc1nc(NC(C)C)nc(NS(=O)(=O)c2ccc(C)cc2)n1	85%	·	13%	-8	28µM*	·	-20%	-2%	?	?	40µM*
Cc1cc(NC(=O)CCCN2C(=O)/C(=C\c3cccs3)SC2=S)no1	-13%	?	5%	-34	-1%	17%	·	·	·	·	·
Cc1ccc(NC(=O)CN(C)CC(=O)Nc2ccccc2Oc2ccccc2)cc1	-2%	18%[46.1 µM]	24%	28	13µM*	6%	-26%	-5%	-1%	-3%	3%
NC(=O)CN(C/C=C/c1ccccc1)C/C=C/c1ccccc1	-10%	·	0%	3	28µM*	·	-11%	3%	-1%	2%	6%
CC(C)[C@H](NC(=O)[C@H](CC(=O)O)NC(=O)CNC(=O)[C@@H](N)CCCN=C(N)N)C(=O)O	·	·	·	·	-22%	·	·	·	·	·	·
CCCCC(=O)N/N=C/c1c(O)n(-c2cccc3ccccc23)c(=O)[nH]c1=O	-5%	·	8%	?	16µM*	·	90%	6%	9%	-9%	2%
CN(CCC#N)C(=S)NC(=O)c1ccc(S(=O)(=O)N2CCOCC2)cc1	-17%	26%[46.1 µM]	-8%	25	16µM*	8%	8%	-1%	6%	9%	15%
COc1ccc(-c2csc(NC(=O)C3CSC4(C)CCC(=O)N34)n2)cc1OC (centres undefined)	-1%	0%	?	?	·	-3%	·	·	·	·	·
COC(=O)c1c(C)[nH]c(C(=O)OCc2ccc(F)cc2)c1C	24%	-9%	?	87	3%	-30%	·	·	·	·	·
COc1ccccc1C(=O)NCC(=O)N/N=C/c1cc(Br)ccc1OC(=O)/C=C\c1ccco1	-17%	2%	?	-37	-17%	10%	·	·	·	·	·
CCOC(=O)C(C)(C)N(Cc1ccc(Cl)cc1)S(=O)(=O)c1ccc(Cl)c([N+](=O)[O-])c1	·	?	-10%[0.335 µM]	·	-8%	?	·	·	·	·	·
O=C(CN1C(=O)c2ccccc2C1=O)NCC1Cc2cccc(-c3ncccn3)c2O1 (centres undefined)	3%	·	·	·	·	·	·	·	·	·	·
COC(=O)c1c(NC(=O)C(C)(C)C)sc2c1CCN(Cc1ccccc1)C2	?	·	-27%	-21	11µM*	·	-30%	-16%	-4%	9%	-14%
Clc1ccc(SCCOCCN2CCOCC2)cc1	8%	·	-8%	4	18µM*	·	9%[10.4 µM]	25%	11%	-1%	11%
C[C@H]1[C@@H](NS(=O)(=O)Cc2ccccc2)CC[C@@]23CCCN2C(=O)CCC[C@@H]13	·	·	·	5	·	·	·	·	·	·	·
c1ccc2c3c(cc(N4CCOCC4)c2c1)OC1(N2CCOCC2)CCCCC1O3 (centres undefined)	·	0%	?	16	0.56µM*	-17%	?	-9%	7.1µM*	?	25µM*
CC1CCN(C(=O)c2cnn(-c3cccc(Cl)c3)c2C2CCN(C(=O)OC(C)(C)C)CC2)CC1	-12%	·	·	2	·	?	·	·	·	·	·
CNc1n[nH]c(=S)s1	-4%	3%	12%	-18	18µM*	11%	-17%	1%	-1%	-4%	12%
N#Cc1cccc(-c2nc(NCCN3CCOCC3)c3ccccc3n2)c1	19%	·	·	·	0%	·	·	·	·	·	·
Cc1nn(CC(=O)NCc2ccco2)c(=O)c2nn(-c3ccccc3)c(C)c12	-30%	·	·	8	·	11%[46.1 µM]	·	·	·	·	·
CN(Cc1ccccc1)C(=S)NC(=O)c1cccs1	1%	?	3%	-7	13µM*	?	?	-20%	2%	8%	13%
OCCCNCc1cc2cc3c(cc2nc1N1CCN(c2cccc(Cl)c2)CC1)OCO3	1%	·	·	·	·	·	·	·	·	·	·
COc1ccc(CNC2CCSc3ccccc32)cc1OC (centres undefined)	?	?	-13%	-5	28µM*	-14%	8%[10.4 µM]	25%	1%	4%	3%
COc1ccc(CCNC(=O)CSc2nnc(-c3ccco3)c(-c3ccco3)n2)cc1OC	·	·	·	·	13µM*	·	-22%	-9%	-27%	-23%	-25%
COc1ccc(CN2CCN(CCCc3ccccc3)CC2)c(OC)c1	·	·	·	52	16µM*	·	8%	-14%	-1%	5%	13%
SMILES	FMDV inh	MARV entry inh	HCV inh	HCMV antiviral	Giardia FBPA inh-1	LASV entry inh	Giardia growth	Mammal cell tox	Giardia FBPA inh-2	Rabbit aldolase	GAPDH counter
Cc1ccc(C(=O)CSc2cc(C)nc(SCC(=O)c3ccccc3)n2)cc1	?	?	?	-15	2%	?	·	·	·	·	·
Cc1ccc(S(=O)(=O)Nc2cc(C)cn(Cc3ccc(F)cc3)c2=O)cc1	10%	?	-12%	-30	16µM*	-30%[46.1 µM]	14%[10.4 µM]	-9%	?	?	25µM*
O=C(Nc1ccc2c(c1)OCO2)c1cc(-c2ccc(Br)cc2)on1	?	6%[46.1 µM]	·	16	·	4%[46.1 µM]	·	·	·	·	·
O=C(NC(=S)Nc1ncccn1)c1ccccc1Cl	36%	?	6%	86	3.5µM*	6%	?	0%	2%	7%	0%
CCN(c1ccccc1)S(=O)(=O)c1ccc(Cl)c(C(=O)NCCc2ccc(OC)cc2)c1	0%	?	-28%	-22	-1%	?	·	·	·	·	·
O=C(Cc1ccccc1)NNC(=S)NC(=O)c1cccnc1	-16%	1%[46.1 µM]	5%	-7	7.1µM*	-3%[46.1 µM]	-22%	-3%	15%	9%	12%
CN[C@H]1CCc2cc(OC)c(OC)c(OC)c2-c2ccc(N[C@@H]3CCCCNC3=O)c(=O)cc21	-3%	·	·	·	?	·	·	·	·	·	·
COc1ccc(-c2nc3cnc(N4CCOCC4)nc3n(CCc3ccccc3)c2=O)cc1	-15%	·	·	·	6%	·	·	·	·	·	·
COc1cccc(CN(C)CC(=O)Nc2cccc3ccccc23)c1	-18%	?	7%	-11	18µM*	1%	2%[10.4 µM]	-9%	2%	5%	8%
COc1ccc(CN2CCN(Cc3ccccc3C(F)(F)F)CC2)c(OC)c1	-18%	11µM*	-17%	?	13µM*	?	?	12%	-2%	8%	-4%
CCOc1ccc(/C=C/C(=O)c2c(O)cc(C)oc2=O)cc1	0%	-20%[46.1 µM]	-6%	?	-2%	-14%[46.1 µM]	·	·	·	·	·
O=C(Cc1ccc(Cl)cc1)N/N=C/c1ccncc1	11%	-22%[46.1 µM]	-12%	-14	-1%	9%[46.1 µM]	·	·	·	·	·
